Growth data for 25 compounds are collected here from PubChem BioAssay (NCI).

The structures appear in SMILES notation. Compounds without any hit were thinned out: in the full panel of roughly 83,000, 20% have a hit.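 Step 1: grow cells in 96-well plates. Step 2: add test compound at a single concentration. Step 3: incubate 48 h. Step 4: record percent growth.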 Calls of active or inactive are those of the source. How the source made its calls: active means growth percent below 10; inactive means the rest.

The subject of the assay is MDA-MB-468 breast. Kind of assay: NCI-60 one-dose screen, 48 h (100 = growth as untreated, 0 = no growth, -100 = all killed). The following applies: 10 µM unless noted.
On to `O=C1/C(=C\c2ccc(F)cc2)CN(C(=O)c2ccc([N+](=O)[O-])cc2)C/C1=C\c1ccc(F)cc1`, for which the growth was 0.822% (active). Consider `O=C1/C=C/[C@@H](O)[C@@H]2C[C@@H](O)C[C@H]2/C=C/CCC[C@H]([C@@H](O)CO)O1`, for which the growth was -5.34% (active).

Take `CCCCn1cnc2c(SCc3ccc([N+](=O)[O-])cc3)nc(N)nc21`: the growth was 80.8% (inactive). Consider `COc1cccc(CNc2c3ccccc3nc3ccccc23)c1OC`, for which the growth was 1.08% (active). On to `CCN(CC)C(=O)O/N=C(/C)c1ccccc1`, for which the growth was 96.5% (inactive). For `Cc1cc2c(C(C)C)c(O)c(O)c(C=NCCCCCCC(=O)O)c2c(O)c1-c1c(C)cc2c(C(C)C)c(O)c(O)c(C=NCCCCCCC(=O)O)c2c1O`, the growth is 30.4% (inactive). Consider `O=c1[nH]c(=O)n(C2CC(O)C(CO)O2)cc1C(F)(F)F` (stereo not given), for which the growth was 62.7% (inactive). For the compound `CNc1ccccc1C(N)=O`, the growth was 105% (inactive). Under `CC(CCC#N)(CCC#N)C(=O)c1ccccc1` stands 106% (inactive).

Turning to `CC(C)[C@H](CN)NC[C@H](C)NS(=O)(=O)c1ccc(C(C)(C)C)cc1`, the growth was 86.5% (inactive).

Regarding `COC(=O)c1ccc(-n2cc(CCCOS(=O)(=O)c3ccc(F)cc3)nn2)cc1`, the growth was 108% (inactive).

For the compound `CC1=C(CCC(C)NCc2ccc(OCCCN3CCCCC3)cc2)C(C)(C)CCC1` (stereo not given), the growth is -92.7% (active). On to `CC(C)N=C(N)/N=C(\N)Nc1ccc2ccc3ccccc3c2c1`, for which the growth was -91.1% (active). For the compound `CSC1=NCCCC1`, the growth was 102% (inactive). Take `O=C(CNc1cccnc1)Nc1ccc(C(=O)/C=C/c2ccc(Cl)cc2)cc1`: the growth is 91.9% (inactive). For the compound `O=c1[nH]c(=O)n(C2C[C@@H](O)[C@@H](CO)O2)cc1F` (stereo not given in full), the growth was -3.59% (active). Under `Cc1ccc(-c2nc(SCC(=O)N3CCN(c4cc5c(cc4F)c(=O)c(C(=O)O)cn5C4CC4)CC3)nc(Cl)c2C#N)cc1` stands 95% (inactive); under `Nc1cccc(-c2nc3sccn3c2-c2ccnc(NCCNS(=O)(=O)c3ccc(C(F)(F)F)cc3)n2)c1`, 51.4% (inactive); under `COc1cccc(C(=O)Nc2ccc(CN3CCc4nc5cc(OC)c(OC)cc5cc43)cc2)c1`, 63.6% (inactive). As to `C=C1N(C)c2ccc(Cl)cc2C1(C)C`, the growth is 5.23% (active). On to `CS(=O)(=O)c1nccc(-c2c(-c3cccc(OCc4ccc(Cl)c(C(F)(F)F)c4)c3)nc3sccn23)n1`, for which the growth is -66.1% (active). Under `CC1(C)CC(=O)c2c(ccc(C(=O)C[C@H](N)CO)c2N)O1` stands 3.17% (active); under `CCOc1cccc(NC2=C(Br)C(=O)C(C)=C(C)C2=O)c1`, -65.7% (active). Under `COc1cc2nc(-c3ccc(C#N)cc3)[nH]c(=O)c2cc1OC` stands 113% (inactive). `C#CC[C@@H]1C[C@]2(C)[C@H]3CC=C4[C@H]5[C@@H](C)[C@H](C)CC[C@]5(C(=O)NCCCCCCCCN)CC[C@@]4(C)[C@]3(C)CC[C@H]2C(C)(C)[C@H]1OC(C)=O`: the growth is 62.4% (inactive).
